Test results: the supplement of paper PMC10849652
About 8,800 targets were measured; listed, in parts, are those with a hit and a random draw of the rest. About 0.5% of all pairs of compound and target were hits.

What was measured:
Assay in all cases: log2 fold change, soluble protein after heating vs DMSO (PISA); higher = thermal stabilisation; K562 lysate, 10 uM; active = over 0.2 and 3.5 SD of the protein, either way, in both replicates (recomputed)
[1] = compound: C=CC(=O)N1CCC[C@@H](n2nc(-c3ccc(Oc4ccccc4)cc3)c3c(N)ncnc32)C1 [ibrutinib]
How it was run: (§1)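 Following dounce homogenisation of K562 pellets in PBS pH 7.4 with 1 mM MgCl2, crude extract at 1 mg/mL protein was incubated for 30 min with 10 μM compound. Aliquots were then heated for 3 min over 48°C-58°C and pooled, NP-40 was added to 0.5% at 4°C, and soluble protein was recovered as the supernatant at 21,000xg for 90 min. Channel-sum-equalised TMTpro 16plex LC-MS/MS quantified this protein. Each value, from duplicates, is a log-two fold change in thermal stability relative to solvent controls.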

[2] = compound: CC(=O)c1cnc2ccc(-c3cc(Cl)c(O)c(Cl)c3)nc2c1N[C@H]1CC[C@H](CN(C)C)CC1
How it was run: as §1

[3] = compound: CC(C)(C)Cn1c(N)nc2ccc(-c3[nH]c(C(C)(C)C)nc3-c3ccc(F)cc3)nc21 [ralimetinib]
How it was run: as §1

[4] = compound: CC(C)(O)CC(=O)NCCn1ccc2ncnc(Nc3ccc(Oc4cccc(C(F)(F)F)c4)c(Cl)c3)c21
How it was run: as §1

[5] = compound: CC(C)C1=C2N=C(C=C(N2N=C1)NCC3=CC=CC=C3)NCCCCCCN
How it was run: as §1

[6] = compound: CC1=C(C(CC(=O)N1)C2=CC=C(C=C2)C(F)(F)F)C(=O)NC3=C(C=C4C(=C3)C=NN4)F
How it was run: as §1

[7] = compound: CC1=C(C2=C(C=C1)C(=O)C3=CC=CC=C3N2CCCN)C
How it was run: as §1

[8] = compound: CC1=C(C=C(C=C1)NC(=O)C2=CC(=CC=C2)C(C)(C)C#N)NC3=CC4=C(C=C3)N=CN(C4=O)C
How it was run: as §1

[9] = compound: CC1=C(C=C(C=C1)NC(=O)C2=CC(=CC=C2)N(C)C)NC(=O)C3=CC=C(C=C3)O
How it was run: as §1

[10] = compound: CC1=CC=C(C=C1)SC2=C3C=C(SC3=CN=C2)C(=O)N
How it was run: as §1

[11] = compound: CCCS(=O)(=O)Nc1ccc(F)c(C(=O)c2c[nH]c3ncc(-c4ccc(Cl)cc4)cc23)c1F [vemurafenib]
How it was run: as §1

[12] = compound: CCCS(=O)(=O)Nc1ccc(F)c(C(=O)c2c[nH]c3ncc(Cl)cc23)c1F
How it was run: as §1

[13] = compound: CCN(CCCOc1ccc2c(Nc3cc(CC(=O)Nc4cccc(F)c4)[nH]n3)ncnc2c1)CCOP(=O)(O)O [barasertib]
How it was run: as §1

[14] = compound: CC[C@@H]1C(=O)N(C)c2cnc(Nc3ccc(C(=O)NC4CCN(C)CC4)cc3OC)nc2N1C1CCCC1
How it was run: as §1

[15] = compound: CC[C@@H]1C(=O)N(C)c2cnc(Nc3ccc(C(=O)N[C@H]4CC[C@H](N5CCN(CC6CC6)CC5)CC4)cc3OC)nc2N1C(C)C [volasertib]
How it was run: as §1

[16] = compound: CCn1c(C(=O)N(C2CC2)C2CC2)cc2c3c(ncn3C)c(Nc3cc(C)n(C)n3)nc21
How it was run: as §1

[17] = compound: CCn1cc(-c2ccnc3[nH]c(-c4cccc(CN(C)C)c4)cc23)c(-c2ccc(NC(=O)N(C)C)cc2)n1
How it was run: as §1

[18] = compound: CN1CCC(CNc2ccc3ncc(-c4cccc(OC(F)(F)F)c4)n3n2)CC1
How it was run: as §1

[19] = compound: CN1CCN(CCOc2cc(OC3CCOCC3)c3c(Nc4c(Cl)ccc5c4OCO5)ncnc3c2)CC1 [saracatinib]
How it was run: as §1

[20] = compound: CN1CCN(c2nc(C3=C(c4c[nH]c5ccccc45)C(=O)NC3=O)c3ccccc3n2)CC1 [sotrastaurin]
How it was run: as §1

Measured: log2 fold change

SYPL1 (UniProt Q16563)
inactive: [1] 0.015 | [2] 0.004 | [3] 0.018 | [4] -0.058 | [5] 0 | [6] -0.025 | [7] -0.018 | [8] 0.007 | [9] 0.006 | [10] -0.005 | [11] -0.006 | [12] -0.019 | [13] 0.076 | [14] 0.004 | [15] 0.032 | [16] -0.011 | [18] 0.194 | [19] 0.01 | [20] 0.023
active: [17] -0.418

SMARCA4 (UniProt P51532)
Sequence of UniProt P51532 (P51532 whole entry, looked up): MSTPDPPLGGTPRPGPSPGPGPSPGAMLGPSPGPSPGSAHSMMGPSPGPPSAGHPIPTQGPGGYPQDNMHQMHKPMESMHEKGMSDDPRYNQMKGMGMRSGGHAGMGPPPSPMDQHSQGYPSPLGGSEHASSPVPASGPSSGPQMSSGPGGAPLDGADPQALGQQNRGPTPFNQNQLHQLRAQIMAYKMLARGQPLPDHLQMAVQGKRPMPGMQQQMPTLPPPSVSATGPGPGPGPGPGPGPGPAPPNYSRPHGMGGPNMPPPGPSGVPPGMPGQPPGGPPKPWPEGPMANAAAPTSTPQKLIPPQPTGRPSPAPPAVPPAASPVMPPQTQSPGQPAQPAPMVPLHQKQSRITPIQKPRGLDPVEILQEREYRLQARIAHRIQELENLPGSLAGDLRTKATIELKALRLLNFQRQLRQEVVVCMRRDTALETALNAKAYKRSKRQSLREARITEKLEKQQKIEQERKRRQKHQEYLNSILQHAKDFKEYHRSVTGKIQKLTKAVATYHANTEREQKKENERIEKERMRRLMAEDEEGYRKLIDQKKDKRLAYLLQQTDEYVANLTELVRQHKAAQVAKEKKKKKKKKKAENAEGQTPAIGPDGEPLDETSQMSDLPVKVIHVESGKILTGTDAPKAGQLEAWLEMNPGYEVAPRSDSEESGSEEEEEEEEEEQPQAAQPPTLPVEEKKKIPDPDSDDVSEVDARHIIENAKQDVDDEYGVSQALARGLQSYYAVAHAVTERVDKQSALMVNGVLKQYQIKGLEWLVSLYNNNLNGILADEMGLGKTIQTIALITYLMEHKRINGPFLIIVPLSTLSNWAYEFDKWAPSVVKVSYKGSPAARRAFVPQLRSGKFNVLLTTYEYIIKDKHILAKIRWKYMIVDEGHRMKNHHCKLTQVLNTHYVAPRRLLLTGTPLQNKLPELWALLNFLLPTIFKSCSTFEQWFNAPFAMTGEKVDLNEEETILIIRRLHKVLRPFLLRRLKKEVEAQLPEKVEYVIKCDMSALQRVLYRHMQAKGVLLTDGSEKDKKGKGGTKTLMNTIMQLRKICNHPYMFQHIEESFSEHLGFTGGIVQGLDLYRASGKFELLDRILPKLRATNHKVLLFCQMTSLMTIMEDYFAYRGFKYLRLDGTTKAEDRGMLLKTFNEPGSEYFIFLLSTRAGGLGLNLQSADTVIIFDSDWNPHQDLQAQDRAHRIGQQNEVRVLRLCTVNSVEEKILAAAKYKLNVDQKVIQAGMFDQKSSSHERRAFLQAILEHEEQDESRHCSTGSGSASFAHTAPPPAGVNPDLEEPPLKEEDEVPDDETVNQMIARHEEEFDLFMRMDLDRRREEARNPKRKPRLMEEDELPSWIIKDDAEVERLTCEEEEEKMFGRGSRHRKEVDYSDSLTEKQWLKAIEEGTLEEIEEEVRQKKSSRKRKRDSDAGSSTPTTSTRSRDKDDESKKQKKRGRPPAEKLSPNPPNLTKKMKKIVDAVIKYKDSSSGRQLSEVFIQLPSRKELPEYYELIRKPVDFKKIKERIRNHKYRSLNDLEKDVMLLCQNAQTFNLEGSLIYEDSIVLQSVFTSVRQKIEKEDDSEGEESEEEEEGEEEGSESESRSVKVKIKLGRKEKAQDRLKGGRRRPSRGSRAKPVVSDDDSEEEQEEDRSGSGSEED
inactive: [1] 0.021 | [2] -0.007 | [3] 0.035 | [4] 0.018 | [5] -0.009 | [6] -0.003 | [7] -0.032 | [8] -0.026 | [9] 0.028 | [10] 0.012 | [11] 0.011 | [12] 0.006 | [13] 0.038 | [14] -0.058 | [15] -0.024 | [16] 0.02 | [17] -0.044 | [18] -0.024 | [19] 0.011 | [20] 0.034

TAF6L (UniProt Q9Y6J9)
active: [14] -0.245
inactive: [1] 0.072 | [2] 0.046 | [3] 0.042 | [4] -0.078 | [5] 0.01 | [6] -0.041 | [7] -0.006 | [8] -0.027 | [9] 0.027 | [10] -0.009 | [11] -0.029 | [12] 0.035 | [13] -0.05 | [15] -0.007 | [16] -0.015 | [17] 0.018 | [18] 0.022 | [19] 0.029 | [20] 0.05

SLC20A1 (UniProt Q8WUM9)
active: [14] 0.416
inactive: [1] 0.022 | [2] -0.028 | [3] -0.013 | [4] -0.08 | [5] 0.05 | [6] 0.072 | [7] -0.015 | [8] 0.027 | [9] 0.002 | [10] -0.054 | [11] 0.099 | [12] -0.004 | [13] 0.009 | [15] -0.028 | [16] -0.061 | [17] 0.153 | [18] -0.013 | [19] 0.063 | [20] -0.006

SP1 (UniProt P08047)
Sequence of UniProt P08047 (P08047 whole entry, looked up): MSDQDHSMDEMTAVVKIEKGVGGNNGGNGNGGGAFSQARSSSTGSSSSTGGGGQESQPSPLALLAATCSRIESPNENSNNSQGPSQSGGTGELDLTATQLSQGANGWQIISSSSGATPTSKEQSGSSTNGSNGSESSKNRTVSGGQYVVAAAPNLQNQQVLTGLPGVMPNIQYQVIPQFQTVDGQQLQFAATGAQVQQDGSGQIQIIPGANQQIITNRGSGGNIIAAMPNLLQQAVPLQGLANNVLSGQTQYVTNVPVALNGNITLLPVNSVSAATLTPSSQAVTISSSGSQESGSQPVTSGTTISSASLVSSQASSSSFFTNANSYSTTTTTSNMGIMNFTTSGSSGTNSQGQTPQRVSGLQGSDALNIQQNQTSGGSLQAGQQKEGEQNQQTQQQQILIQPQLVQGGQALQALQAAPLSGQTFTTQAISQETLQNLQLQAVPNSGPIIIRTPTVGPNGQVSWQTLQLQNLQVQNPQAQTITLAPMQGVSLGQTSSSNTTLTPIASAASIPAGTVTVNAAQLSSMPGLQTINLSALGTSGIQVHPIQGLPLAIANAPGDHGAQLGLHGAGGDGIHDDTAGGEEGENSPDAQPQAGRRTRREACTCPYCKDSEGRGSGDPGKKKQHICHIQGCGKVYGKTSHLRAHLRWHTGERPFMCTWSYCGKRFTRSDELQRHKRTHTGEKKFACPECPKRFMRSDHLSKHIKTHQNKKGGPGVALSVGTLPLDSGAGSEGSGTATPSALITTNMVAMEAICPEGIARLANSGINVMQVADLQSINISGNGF
inactive: [1] 0.04 | [2] 0.017 | [3] -0.018 | [4] -0.049 | [5] -0.103 | [6] -0.013 | [7] 0.061 | [8] 0.22 | [9] 0.017 | [10] -0.027 | [11] -0.115 | [12] 0.056 | [13] 0.045 | [14] 0.015 | [15] 0.043 | [16] -0.008 | [17] -0.061 | [18] 0.019 | [19] 0.037 | [20] -0.154

SPC25 (UniProt Q9HBM1)
Sequence of UniProt Q9HBM1 (Q9HBM1 whole entry, looked up): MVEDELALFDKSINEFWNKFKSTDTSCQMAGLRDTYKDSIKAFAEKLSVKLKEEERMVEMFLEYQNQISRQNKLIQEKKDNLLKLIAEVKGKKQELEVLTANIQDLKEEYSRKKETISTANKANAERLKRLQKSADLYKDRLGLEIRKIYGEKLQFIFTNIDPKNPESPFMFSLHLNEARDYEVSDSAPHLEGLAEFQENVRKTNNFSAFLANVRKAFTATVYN
inactive: [1] 0 | [2] -0.058 | [3] -0.038 | [4] 0.015 | [5] -0.002 | [6] -0.032 | [7] -0.017 | [8] 0.016 | [9] 0.002 | [10] 0.006 | [11] 0.011 | [12] -0.008 | [13] 0.036 | [14] 0.006 | [15] -0.019 | [16] 0.012 | [17] -0.083 | [18] -0.004 | [19] 0.013 | [20] -0.013

SPG11 (UniProt Q96JI7)
inactive: [1] 0.077 | [2] 0.068 | [3] 0.049 | [4] -0.024 | [5] -0.011 | [6] -0.048 | [7] -0.063 | [8] -0.061 | [9] 0.098 | [10] 0.007 | [11] 0.084 | [12] -0.011 | [13] 0.006 | [14] -0.042 | [15] -0.037 | [16] -0.05 | [17] 0.06 | [18] -0.13 | [19] 0.077 | [20] 0.007

SLC38A1 (UniProt Q9H2H9)
Sequence of UniProt Q9H2H9 (Q9H2H9 whole entry, looked up): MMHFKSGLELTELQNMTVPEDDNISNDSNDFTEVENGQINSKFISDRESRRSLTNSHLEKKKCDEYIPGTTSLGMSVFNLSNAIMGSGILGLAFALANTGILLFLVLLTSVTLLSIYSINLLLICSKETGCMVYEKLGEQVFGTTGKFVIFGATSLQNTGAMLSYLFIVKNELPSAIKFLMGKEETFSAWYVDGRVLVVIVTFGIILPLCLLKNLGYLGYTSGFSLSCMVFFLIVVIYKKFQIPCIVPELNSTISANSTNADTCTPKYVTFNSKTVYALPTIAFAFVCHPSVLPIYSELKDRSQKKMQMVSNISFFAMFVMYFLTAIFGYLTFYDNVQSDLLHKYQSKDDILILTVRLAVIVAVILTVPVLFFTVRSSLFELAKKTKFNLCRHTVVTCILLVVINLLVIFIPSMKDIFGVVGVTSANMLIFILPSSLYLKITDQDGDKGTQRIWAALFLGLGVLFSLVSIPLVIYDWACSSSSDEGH
active: [17] -0.269
inactive: [1] 0.001 | [2] -0.053 | [3] -0.021 | [4] -0.041 | [5] 0.037 | [6] -0.001 | [7] -0.039 | [8] 0.027 | [9] 0.018 | [10] -0.01 | [11] 0.03 | [12] -0.007 | [13] 0 | [14] 0.035 | [15] 0.066 | [16] 0.008 | [18] 0.102 | [19] -0.002 | [20] 0.024

SH3BGRL2 (UniProt Q9UJC5)
Sequence of UniProt Q9UJC5 (Q9UJC5 whole entry, looked up): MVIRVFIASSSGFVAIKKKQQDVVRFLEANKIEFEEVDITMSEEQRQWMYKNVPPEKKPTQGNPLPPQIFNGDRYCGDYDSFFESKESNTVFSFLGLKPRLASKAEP
active: [17] 0.387
inactive: [1] -0.014 | [2] 0.027 | [3] 0.006 | [4] -0.014 | [5] 0.035 | [6] 0.03 | [7] -0.004 | [8] 0.036 | [9] -0.072 | [10] 0.053 | [11] -0.013 | [12] 0.021 | [13] 0.022 | [14] 0.076 | [15] 0.006 | [16] -0.007 | [18] -0.052 | [19] 0.014 | [20] 0.002

SLC30A9 (UniProt Q6PML9)
active: [17] -0.534
inactive: [1] 0.061 | [2] 0.002 | [3] -0.03 | [4] 0.064 | [5] 0.021 | [6] -0.033 | [7] 0.008 | [8] 0.017 | [9] -0.213 | [10] -0.009 | [11] -0.005 | [12] 0.024 | [13] 0.015 | [14] 0.07 | [15] 0.018 | [16] 0.056 | [18] 0.079 | [19] 0.034 | [20] -0.056

SKA1 (UniProt Q96BD8)
Sequence of UniProt Q96BD8 (Q96BD8 whole entry, looked up): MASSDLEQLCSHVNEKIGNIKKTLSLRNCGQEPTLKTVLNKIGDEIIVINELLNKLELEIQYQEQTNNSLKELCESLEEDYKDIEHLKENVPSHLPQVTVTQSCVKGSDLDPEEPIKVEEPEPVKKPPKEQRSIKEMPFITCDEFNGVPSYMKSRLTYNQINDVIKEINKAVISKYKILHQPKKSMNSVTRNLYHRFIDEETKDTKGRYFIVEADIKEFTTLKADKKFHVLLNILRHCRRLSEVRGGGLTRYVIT
inactive: [1] 0.002 | [2] 0.033 | [3] -0.023 | [4] -0.017 | [5] 0.044 | [6] 0.014 | [7] 0.066 | [8] -0.017 | [9] 0.033 | [10] 0.007 | [11] -0.004 | [12] -0.01 | [13] -0.017 | [15] -0.121 | [16] 0.003 | [17] -0.167 | [18] 0.021 | [19] 0.071 | [20] 0.066
active: [14] -0.234

SNRNP40 (UniProt Q96DI7)
active: [7] 0.332
inactive: [1] -0.008 | [2] 0.026 | [3] -0.03 | [4] -0.047 | [5] -0.02 | [6] 0.042 | [8] 0.02 | [9] 0.069 | [10] 0.029 | [11] -0.032 | [12] 0.019 | [13] -0.06 | [14] -0.001 | [15] -0.024 | [16] -0.033 | [17] -0.115 | [18] 0.058 | [19] 0.01 | [20] -0.013

SLC12A6 (UniProt Q9UHW9)
inactive: [1] 0.01 | [2] -0.021 | [3] -0.037 | [4] -0.014 | [5] 0.011 | [6] 0.001 | [7] -0.012 | [8] 0.012 | [9] 0.024 | [10] -0.021 | [11] 0.015 | [12] 0.021 | [13] 0.002 | [14] 0.037 | [15] 0.002 | [16] 0.008 | [17] -0.06 | [18] 0.012 | [19] -0.003 | [20] -0.01

SPATA5L1 (UniProt Q9BVQ7)
Sequence of UniProt Q9BVQ7 (Q9BVQ7 whole entry, looked up): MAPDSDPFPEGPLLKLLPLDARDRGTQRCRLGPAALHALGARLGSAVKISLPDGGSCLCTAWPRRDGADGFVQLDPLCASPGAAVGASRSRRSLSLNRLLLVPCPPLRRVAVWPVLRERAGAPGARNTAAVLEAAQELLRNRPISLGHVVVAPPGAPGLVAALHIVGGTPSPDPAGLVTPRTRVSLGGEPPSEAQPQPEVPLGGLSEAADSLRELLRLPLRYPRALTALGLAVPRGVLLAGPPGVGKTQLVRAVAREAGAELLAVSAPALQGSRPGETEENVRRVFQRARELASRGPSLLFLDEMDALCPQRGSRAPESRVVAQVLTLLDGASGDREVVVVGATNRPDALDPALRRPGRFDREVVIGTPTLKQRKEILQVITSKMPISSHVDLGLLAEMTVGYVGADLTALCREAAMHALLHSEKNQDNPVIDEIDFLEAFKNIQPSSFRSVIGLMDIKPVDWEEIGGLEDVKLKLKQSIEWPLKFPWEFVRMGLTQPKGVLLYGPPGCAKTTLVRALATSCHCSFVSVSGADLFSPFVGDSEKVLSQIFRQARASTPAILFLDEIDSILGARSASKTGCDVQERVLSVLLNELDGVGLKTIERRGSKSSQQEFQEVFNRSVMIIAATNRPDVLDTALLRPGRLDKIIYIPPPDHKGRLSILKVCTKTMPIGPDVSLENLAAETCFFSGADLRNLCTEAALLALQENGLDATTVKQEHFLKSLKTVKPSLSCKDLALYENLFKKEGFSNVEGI
inactive: [1] -0.007 | [2] 0.02 | [3] 0.037 | [4] -0.054 | [5] 0.018 | [6] -0.004 | [7] -0.052 | [8] -0.007 | [9] 0.026 | [10] -0.008 | [11] 0.03 | [12] 0.015 | [13] 0.052 | [14] -0.058 | [15] -0.135 | [16] 0.014 | [17] -0.023 | [18] 0.012 | [19] 0.024 | [20] 0.015

SPR (UniProt P35270)
Sequence of UniProt P35270 (P35270 whole entry, looked up): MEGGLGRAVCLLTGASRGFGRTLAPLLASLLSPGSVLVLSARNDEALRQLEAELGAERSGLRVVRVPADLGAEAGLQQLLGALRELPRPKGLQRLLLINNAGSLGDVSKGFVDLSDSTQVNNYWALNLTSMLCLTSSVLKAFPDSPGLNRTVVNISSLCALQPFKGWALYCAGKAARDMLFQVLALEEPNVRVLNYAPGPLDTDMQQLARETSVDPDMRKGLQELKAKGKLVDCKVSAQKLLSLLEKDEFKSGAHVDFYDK
inactive: [1] 0.027 | [2] 0.293 | [3] 0.024 | [4] 0 | [5] -0.048 | [6] -0.051 | [7] -0.038 | [8] -0.046 | [9] -0.028 | [10] 0.023 | [11] 0.01 | [12] 0.026 | [13] -0.013 | [14] -0.014 | [15] -0.003 | [16] -0.024 | [17] 0.158 | [18] -0.028 | [19] 0.093 | [20] -0.047

STK4 (UniProt Q13043)
Sequence of UniProt Q13043 (Q13043 whole entry, looked up): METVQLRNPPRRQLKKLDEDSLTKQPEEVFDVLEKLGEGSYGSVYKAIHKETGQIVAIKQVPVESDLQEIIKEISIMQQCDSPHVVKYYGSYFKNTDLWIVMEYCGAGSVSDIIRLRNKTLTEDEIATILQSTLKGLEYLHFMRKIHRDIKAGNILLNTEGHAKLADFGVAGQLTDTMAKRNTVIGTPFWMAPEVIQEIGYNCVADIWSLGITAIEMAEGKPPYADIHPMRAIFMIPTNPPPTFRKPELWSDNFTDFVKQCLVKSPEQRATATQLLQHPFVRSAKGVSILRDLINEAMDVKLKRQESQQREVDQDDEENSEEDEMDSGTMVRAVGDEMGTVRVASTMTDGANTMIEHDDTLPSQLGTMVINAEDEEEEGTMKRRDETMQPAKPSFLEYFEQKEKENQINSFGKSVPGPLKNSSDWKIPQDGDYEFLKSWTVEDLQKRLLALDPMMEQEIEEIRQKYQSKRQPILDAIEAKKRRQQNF
inactive: [1] 0.056 | [2] 0.324 | [3] -0.006 | [4] 0.007 | [5] 0.004 | [6] -0.023 | [7] -0.015 | [8] -0.036 | [9] 0.024 | [10] -0.07 | [11] 0.058 | [12] 0.047 | [13] 0.029 | [14] 0.002 | [15] -0.046 | [16] 0.023 | [17] -0.019 | [18] 0.168 | [19] 0.029 | [20] 0.199
